Experimental data published in PubChem BioAssay AID2061318 (National Center for Advancing Translational Sciences (NCATS), 2025).
Records with an inconclusive call do not appear. Activity calls are given as the source filed them. Calls follow the shape of the dose curve; as a rule, active = well fitted inhibition curve with a large enough effect; inconclusive = small, poorly fitted or top-dose-only effect; inactive = flat fitted curve, though single readings scatter.

Experiment: Identification of antibody-drug conjugate (ADC) payloads which are substrates of ATP-binding cassette drug efflux transporters: ABCB1-HEK293-MDR-19 cell line
Settings: HEK293 ABCB1 (MDR-19) viability, CellTiter-Glo, 48 h
From the text: Antibody-drug conjugates (ADCs) feature an antibody recognizing a specific protein joined to a potent toxic payload. Numerous antibody-drug conjugates have received FDA approval; however, clinical resistance arises. Resistance mechanisms include decreased expression or mutation of the antibody target, impaired payload release, or increased expression of ATP-binding cassette (ABC) efflux transporters associated with multidrug resistance. We therefore sought to characterize the interaction of ABC multidrug transporters with ADC payloads. We performed a high-throughput screen with 27 common ADC payloads using cells lines expressing ABC transporters P-glycoprotein (P-gp, encoded by ABCB1) or ABCG2 (encoded by ABCG2). Confirmatory assays were also performed using cells transfected to express P-gp, ABCG2, or MRP1 (encoded by ABCC1). Several commonly used ADC payloads were substrates of P-gp, including calicheamicin gamma1, monomethyl auristatin E, DM1, and DM4. All the pyrrolobenzodiazepines tested - SJG136, SGD-1882, SG2057, and SG3199 - were substrates of P-gp, ABCG2, and MRP1. […] These findings highlight the risk of transporter-mediated resistance with certain ADC payloads and underscore the importance of selecting payloads that evade ABC transporter recognition in future ADC development.
HEK-293 cells were transfected with empty vector (pcDNA) or vector containing the human ABCB1 (MDR-19), ABCG2 (R-5), or ABCC1 gene (MRP1) and were maintained in EMEM with 2 mg/mL G418 added to maintain transporter expression. The HeLa derivative KB-3-1 and the P-gp overexpressing KB-8-5-11 subline were maintained in DMEM; KB-8-5-11 additionally received 100 ng/mL colchicine. H460 parental cells were obtained from the Division of Cancer Treatment and Diagnosis Tumor Repository, National Cancer Institute at Frederick, MD and were cultured in RPMI. The ABCG2 expressing subline H460 MX20 was generated by selecting H460 cells in 20 nM mitoxantrone. Media in all cases was supplemented with 10% FBS and 1% penicillin-streptomycin. We explored 27 common ADC payloads, in two orthogonal, paired cell line sets-a drug selected and transfected set for each transporter--to identify substrates of the ABC transporters P-gp and ABCG2. Compounds were sourced from Levena Biopharma (San Diego, CA), Selleck Chem (Houston, TX), ChemieTek (Indianapolis, IN), or Microsource Discovery Systems (Gaylordsville, CT). Screening was performed as previously described. Briefly, cells were plated at a density of 500 cells/well in 1536 well plates with compounds added using a 1536-head pin tool (Kalypsys, San Diego CA). Cells were incubated with cytotoxic drugs and processed with CellTiter Glo reagent (Promega, Madison, WI) to determine viability after 48 hours. P-gp substrates were identified by comparing compound activity between paired sets of low-expressing (sensitive) and over-expressing (resistant) cell lines.

Row | SMILES | Potency
1 | COc1cc2cc(C(=O)N3C[C@@H](CCl)c4c3cc(O)c3ccccc43)[nH]c2c(OC)c1OC | 1.2 nM (active)
2 | COc1cc2cc(c1Cl)N(C)C(=O)C[C@H](OC(=O)[C@H](C)N(C)C(=O)CCS)[C@]1(C)OC1[C@H](C)C1C[C@@](O)(NC(=O)O1)[C@H](OC)/C=C/C=C(\C)C2 (stereo partly specified) | 298 nM (active)
3 | COc1cc2cc(c1Cl)N(C)C(=O)C[C@H](OC(=O)C(C)C)[C@]1(C)O[C@H]1[C@H](C)[C@@H]1C[C@@](O)(NC(=O)O1)[C@H](OC)C=CC=C(C)C2 | 14.9 nM (active)
4 | CC[C@H](C)[C@@H]([C@@H](CC(=O)N1CCC[C@H]1[C@H](OC)[C@@H](C)C(=O)N[C@H](C)[C@@H](O)c1ccccc1)OC)N(C)C(=O)[C@@H](NC(=O)[C@H](C(C)C)N(C)C)C(C)C | 66.6 nM (active)
5 | COc1cccc2c1C(=O)c1c(O)c3c(c(O)c1C2=O)C[C@@](O)(C(=O)CO)CC3OC1CC(N2CCOC(OC)C2)C(O)C(C)O1 (stereo partly specified) | 1.7 nM (active)
6 | CC[C@@]1(O)C(=O)OCc2c1cc1n(c2=O)Cc2cc3ccccc3nc2-1 | 13.3 nM (active)
